# Assay outcomes from PubChem BioAssay.
# Shown are actives, neighbours in structure and some others; about 8.1% of the full set was active somewhere.
# SW480 rereplic = A quantitative high throughput screen for small molecules that induce DNA re-replication in SW480 colon adenocarcinoma cells. 1.8% of 340,000 active. SW480 DNA re-replication, Hoechst DNA content imaging, 48 h. Potency, µM (doses to about 46.1 µM), without a hit: at the highest dose re-replication activation, actives largely listed as activators; also: % of control where 0% means no effect; nearly all actives have a fitted effect of over 55% in size
#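 Quantitative HTS format with DMSO vehicle controls; 48 hr drug incubation at 37 C, then 40 min Hoechst staining and scanning imager measurement at 405 nm excitation.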
# MCF10A rereplic = A quantitative high throughput screen for small molecules that induce DNA re-replication in MCF 10a normal breast cells. MCF 10A DNA re-replication, Hoechst nuclear intensity, 48 h. Potency, µM (highest dose often 46.1 µM), for inactives: at the highest dose activity, positive = re-replication, usual class: activators. 2.9% of 350,000 active. AID 624296, 2012; also: % of control where 0% means no effect; nearly all actives have a fitted effect of over 50% in size
# KB-3-1 cytotox = qHTS assay for MDR1-selective chemotherapeutics: Primary screen using the parental adenocarcinoma cell KB-3-1; KB-3-1 viability, CellTiter-Glo ATP luminescence, 72 h; Potency, µM (titrated, usually from 46.1 µM), hits mostly cytotoxic; 1.4% of 400,000 active; also: % is scaled to controls: 0 for no effect and ±100 for the full control effect; nearly all actives have a fitted effect of over 60% in size
#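 Cytotoxicity measured as CellTiter-Glo luminescence after 72 h at 37 C. Compound titrations were pinned onto drug-naive KB-3-1 parental adenocarcinoma cells grown in DMEM with 10% FBS, and normalized data fitted to concentration-response curves.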
# ELG1 repair inh = qHTS screen for small molecules that inhibit ELG1-dependent DNA repair in human embryonic kidney (HEK293T) cells expressing luciferase-tagged ELG1. 2.3% of 330,000 active. Potency, µM (titrated, usually from 46.1 µM), for the others: at the highest dose activity change, negative = inhibition, hits mostly inhibitors. AID 504467, 2011. HEK293T ELG1-luciferase reporter, luminescence, 16 h; DNA damage induced by 5-fluorouridine; also: % is scaled to controls: 0 for no effect and ±100 for the full control effect; nearly all actives have a fitted effect of over 55% in size
#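 Cells (2,000 per well) received 5-fluorouridine plus test compound or DMSO and were incubated 16 hr at 37 °C, 5% CO2. Luciferase activity was read by luminescence 30 min after ONE-Glo addition; signal suppression marked inhibition of damage-induced ELG1 function.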
# KB-V1 MDR tox = qHTS assay for MDR1-selective chemotherapeutics: Primary screen using the drug-selected MDR subline cells KB-V1. KB-V1 MDR cells viability, CellTiter-Glo, 72 h. Potency, µM (titrated, usually from 46.1 µM), most hits filed as cytotoxic. 3.4% of 400,000 active; also: % is scaled to controls: 0 for no effect and ±100 for the full control effect; nearly all actives have a fitted effect of over 60% in size
#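 Cytotoxicity via CellTiter-Glo luminescence after 72 h compound exposure at 37 degrees C. Cells: drug-selected KB-V1 line, DMEM phenol-red free plus 10% FBS. Compounds tested at multiple concentrations; normalized data fitted to concentration-effect curves.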
# Numbers without * were called inactive; i = inactive; u = inconclusive; x = not tested or not shown. Calls follow the shape of the dose curve; as a rule, active = well fitted curve in the direction sought with a large enough effect; inconclusive = small, poorly fitted or top-dose-only effect, or another doubt; inactive = no such curve, though single readings can be large; an effect the other way counts as inactive or inconclusive. Potency is read from the fitted curve at half-maximal effect.
SMILES,SW480 rereplic,MCF10A rereplic,KB-3-1 cytotox,ELG1 repair inh,KB-V1 MDR tox
CCc1ccc([C@@H]2CC=C(C(=O)O)[C@H](c3ccc(Cl)cc3)N2S(=O)(=O)c2ccc(C)cc2)cc1,-13%,13µM*,i,14%,i
CN(C)c1ccc(-c2ccc(CCO)cc2)cc1,x,x,i,x,i
Cc1cc(C)nc(SCC(=O)c2ccc(O)c(O)c2)n1,-4%,-7%,i,5%,i
COc1ccc(-c2csc(NC(=O)Cc3cc(OC)c(OC)c(OC)c3)n2)cc1OC,2%,3%,i,u,6.5µM*
O=C(CC1C(=O)NCCN1Cc1cccc(C(F)(F)F)c1)NCCCOc1cccnc1 (stereo not drawn),-19%,-2%,i,11%,u
CN1/C(=C\C(=O)C(F)F)C(C)(C)c2ccccc21,1%,-12%,i,-2%,i
COc1ccc(N2CCN(C3CCCN(S(=O)(=O)c4ccc(C)cc4C)C3)CC2)cc1 (stereo not drawn),u,u,26µM*,-11%,i
C=CCn1c(SCc2c(C)noc2C)nc2sc3c(c2c1=O)CCCC3,u,9.2µM*,18µM*,18µM*,23µM*
COC(=O)c1c(/N=C/N(C)C)sc2c1CCN(c1ncc(C(F)(F)F)cc1Cl)C2,2%,u,i,18µM*,i
c1cncc(-c2nc(NCC3CCCO3)c3ccccc3n2)c1 (stereo not drawn),10%,16%,i,23µM*,u
COc1ccc(CCN2C(=O)CC(NCc3ccc4c(c3)OCO4)C2=O)cc1OC (stereo not drawn),0%,-4%,i,-2%,i
COc1cc(-c2nc(S(=O)(=O)c3ccc(Cl)cc3)c(N3CCOCC3)o2)cc(OC)c1OC,3%,14%,i,u,0.52µM*
O=C1CCCN1CCC(=O)N1CCCC(Nc2ccc(F)c(F)c2)C1 (stereo not drawn),-3%,-1%,i,u,i
O=C(CCC(=O)OCC(=O)c1cccc([N+](=O)[O-])c1)NC1CCCCC1,2.6µM*,3%,i,0%,i
COc1cc2ccccc2cc1C(=O)N/N=C/c1cccs1,x,x,2.3µM*,x,9.2µM*
CCCCc1nc(NCCN2CCOCC2)c(C#N)c2c1COC(C)(C)C2,25%,4%,i,12µM*,i
O=C(NCCc1ccc([N+](=O)[O-])cc1)c1ccccc1,-10%,-5%,i,u,i
c1ccc(-c2nnc(-c3ccccn3)nn2)nc1,u,12%,i,x,i
CN(CCOc1ccc(Cl)cc1)C(=O)CN1C(=O)NC2(CCCCC2)C1=O,-7%,6%,i,-15%,u
COc1ccc(C(=O)/C=C/C(=O)N(Cc2ccc3c(c2)OCO3)C(C(=O)NC2CCCCC2)c2ccncc2)c(O)c1 (stereo not drawn),u,u,u,7.3µM*,2.1µM*
CC(C)Oc1ccc(CNC(=O)CC(c2ccccc2)c2cc(Cl)ccc2O)cc1 (stereo not drawn),18%,u,i,u,23µM*
O=C(CNC(=O)c1ccc(Cl)cc1)NC1CCCCC1,8.2µM*,1%,i,5%,i
COc1ccc(-c2onc3ccc(Br)cc23)cc1,0%,3%,i,-6%,i
Cc1ccc(/C=C(\NC(=O)c2ccccc2)C(=O)OCc2ccccc2)cc1,3%,3%,i,-2%,16µM*
O=C(CCCSc1nc2ccccc2[nH]1)Nc1nnc(-c2ccccc2)o1,-7%,1%,i,u,i
SMILES,SW480 rereplic,MCF10A rereplic,KB-3-1 cytotox,ELG1 repair inh,KB-V1 MDR tox
CC(=O)c1ccc(NC(=O)c2ccc(COc3ccccc3[N+](=O)[O-])o2)cc1,1%,2%,u,-24%,10µM*
CCN(CC)c1ccc(/C=N/Nc2nc3ccccc3[nH]2)cc1,21µM*,9.2µM*,i,u,i
O=C(c1cccc2ccccc12)C1CCCN(C(=O)C2CCOCC2)C1 (stereo not drawn),-1%,-10%,i,17%,u
Cc1c(C(=O)N2CCN(Cc3ccc4c(c3)OCO4)CC2)sc2ncnc(N3CCN(c4ccccc4)CC3)c12,-6%,3%,i,4.6µM*,i
C[C@H](CO)N1C[C@H](C)[C@H](CN(C)C(=O)c2ccncc2)OCc2cnnn2CCCC1=O,x,x,i,x,i
COc1ccc(N(CC(=O)NC2CC3CCC2C3)S(=O)(=O)c2ccccc2)cc1OC (stereo not drawn),29%,1%,i,-18%,i
COc1cc2ccccc2cc1C(=O)N1CCN(c2ccccn2)CC1,-1%,-2%,i,-3%,i
Cc1cccc(C)c1NC(=O)CN(C)CC(=O)Nc1sc2c(c1C(N)=O)CCC2,6%,8%,i,7.3µM*,i
NCC(c1ccccc1)(c1ccccc1)c1ccccc1,u,18%,u,u,21µM*
Cc1ccc(C(=O)CSc2nnnn2-c2ccccc2)o1,-24%,0.41µM*,i,-3%,i
CCN(CC)CCOc1ccc(/C(=C(\Cl)c2ccccc2)c2ccccc2)cc1,4%,5.2µM*,u,-2%,i
N#Cc1nc(-c2ccc(OCc3ccccc3Cl)cc2)oc1NCCCn1ccnc1,x,x,x,17%,x
COC(=O)c1ccsc1NC(=O)CN1CCN(Cc2ccc3c(c2)OCO3)CC1,0%,24%,i,5.2µM*,16µM*
CCN(CC)c1ccc(Nc2nc(N3CCOCC3)c3ccccc3n2)cc1,u,u,8.2µM*,u,2.6µM*
Cn1c(=O)n(CC(=O)OCc2ccccc2)c(=O)c2c1nc1n2CCCN1C1CCCCC1,4%,9.2µM*,i,x,u
N#Cc1c(-c2ccccc2)cc(-c2ccc3c(c2)OCO3)[nH]c1=O,18µM*,u,i,-4%,u
CCCCN1CC(N2CCN(C)CC2)CS1(=O)=O (stereo not drawn),x,x,i,x,i
Cn1cc(S(=O)(=O)N2CCCCCC2)cc1C(=O)N1CCN(c2cccc(C(F)(F)F)c2)CC1,x,x,u,x,21µM*
O=C(c1cccc(N2CCNC2=O)c1)N1CCCC(Nc2cccc(F)c2)C1 (stereo not drawn),-3%,u,i,8%,i
COc1cc(-c2noc(CCCC(=O)NC3CCCCC3)n2)cc(OC)c1OC,4%,2%,i,5.2µM*,i
Cc1cc(C)cc(OCC(=O)N/N=C/c2ccc([N+](=O)[O-])o2)c1,u,u,i,u,u
